Source: PubChem BioAssay (EPA / NIEHS)
Some structures have more than one record in an assay (separate samples or runs), and their calls can disagree. Active and inactive are the calls of the source. Rule for the calls: active = hit-call score of the fitted dose curve at least 0.9, where 1 is the maximum; inactive = score below 0.9.

Test: ATG_GATA_CIS: Attagene CIS-FACTORIAL HepG2 Assay for human GATA Binding Protein (AID 2282944)
Settings: HepG2 GATA cis-element reporter, Attagene multiplex mRNA; actives raise or lower the signal
Procedure: ATG_CIS is a cell-based, multiplexed-readout assay that uses HepG2, a human liver cell line, with measurements taken at 24 hours after chemical dosing in a 24-well plate.ATG_GATA_CIS is one of 52 assay component(s) measured or calculated from the ATG_CIS assay. It is designed to make measurements of mRNA induction, a form of inducible reporter, as detected with fluorescence intensity signals by Reverse transcription polymerase chain reaction (RT-PCR) and Capillary electrophoresis technology.Data from the assay component ATG_GATA_CIS was analyzed into 1 assay endpoint. This assay endpoint, ATG_GATA_CIS, was analyzed with bidirectional fitting relative to DMSO as the negative control and baseline of activity. Using a type of inducible reporter, measures of mRNA for gain or loss-of-signal activity can be used to understand the reporter gene at the transcription factor-level as they relate to the gene GATA1. Furthermore, this assay endpoint can be referred to as a primary readout, because this assay has produced multiple assay endpoints where this one serves a reporter gene function. To generalize the intended target to other relatable targets, this assay endpoint is annotated to the dna binding intended target family, where the subfamily is GATA proteins.
Human liver HepG2 cells are transiently transfected with multiple reporter transcription units (MRTUs) in 6-well plates using FuGene 6 reagent (Roche; 3 ml FuGene/1 mg DNA). The MRTU constructs are regulated by a cis-regulating element (promoter). […] A major difference between the CIS and TRANS system is that in CIS activities of endogenous TFs are measured, whereas the TRANS assay evaluates changes in activities of exogenous, chimeric NR-Gal4 proteins. […] At the end of 24 hour incubation, total RNA was isolated using TriZol reagent (Invitrogen). The isolated RNA is then reverse-transcribed using oligo(dT) primer and Mo-MLV reverse transcriptase (Invitrogen) with DNAse I (Ambion) treatment for 30 min. The one-tenth of the produced cDNA was amplified by PCR using Taq DNA polymerase (Invitrogen) and two reporter sequence-specific primers. The PCR products were fluorescently labeled by primer extension with 6-arboxyfluorescein (6-FAM) 5'-labeled reporter sequence-specific primer (2 min at 95 C, 20 s at 68 C and 10 min at 72 C) and these products were digested with 5U of HpaI (New England Biolabs) for 2h at 37 C. The fragments were purified using Qiaquick PCR columns (Qiagen), analyzed on an ABI 3130xL genetic analyzer (Applied Biosystems) with peak positions identified by using a set of X-rhodamine (ROX)-labeled MapMarker1000 molecular weight standards (BioVentures). The raw capillary electrophoresis data was processed using Attagraph software (Attagene).
For `O=CC(F)(F)C(F)(F)C(F)(F)F`, the outcome was “inactive”. With `C[C@]12CC[C@@H]3c4ccc(O)cc4CC[C@H]3[C@@H]1CC[C@@H]2OC(=O)CCC1CCCC1` the outcome was “inactive”. In the case of `CC1CCC(C(=O)O)CC1` (stereo not given), the outcome is reported as “inactive”. With `CC(C)c1c(C(=O)Nc2ccccc2)c(-c2ccccc2)c(-c2ccc(F)cc2)n1CC[C@@H](O)C[C@@H](O)CC(=O)O` the outcome was “inactive”. For `c1cc2cccc3c4cccc5cccc(c(c1)c23)c54`, the outcome was “inactive”. With `CCCCCCCC(OC)OC` the outcome was “inactive”. For `CCCCCc1ccc(O)cc1`, the outcome was “inactive”. In the case of `CC1CCC(CO)CC1` (stereo not given), the outcome is reported as “inactive”. For `C=C(c1ccc(C(=O)O)cc1)c1cc2c(cc1C)C(C)(C)CCC2(C)C`, the outcome was “inactive” and the AC50 was 35.6 µM (active). In the case of `OCC(CO)(CBr)CBr`, the outcome is reported as “inactive”. With `C=CCOCC(CO)(CO)CO` the outcome was “inactive”. With `Cc1ccc(C)c(S(=O)(=O)O)c1` the outcome was “inactive”. With `CC(=O)Nc1ccc(S(N)(=O)=O)cc1` the outcome was “inactive”. For `FC(F)(F)C(F)(F)C(F)(F)Br`, the outcome was “inactive”. In the case of `CCCCCCCCCCCC`, the outcome is reported as “inactive”. For `CC(C)(O)C(=O)c1ccccc1`, the outcome was “inactive”. In the case of `O=C1Cc2ccccc2N1c1c(Cl)cccc1Cl`, the outcome is reported as “inactive”. With `NC(C(F)(F)F)C(F)(F)F` the outcome was “inactive”. For `CC(C)(c1ccc(Oc2ccc(N)cc2)cc1)c1ccc(Oc2ccc(N)cc2)cc1`, the outcome was “inactive”. For `C=CC(=O)OCCN(CC)CC`, the outcome was “inactive”. For `O=C(O)CN(CCCN(CC(=O)O)CC(=O)O)CC(=O)O`, the outcome was “inactive”. With `OCCN1CN(CCO)CN(CCO)C1` the outcome was “inactive”. With `CCOC(=O)CN[C@@H](C(=O)N1CC[C@H]1C(=O)NCc1ccc(/C(N)=N/O)cc1)C1CCCCC1` the outcome was “inactive”. For `c1cc[nH]c1`, the outcome was “inactive”. With `CCCCc1ccc2ccccc2c1S(=O)(=O)O` the outcome was “inactive”. In the case of `O=C1OC(=O)c2cc(-c3ccc4c(c3)C(=O)OC4=O)ccc21`, the outcome is reported as “inactive”. With `COCC1CCC(CO)CC1` (stereo not given) the outcome was “inactive”. With `O=C(c1ccccc1)c1ccccc1` the outcome was “inactive”. For `CNNCc1ccc(C(=O)NC(C)C)cc1`, the outcome was “inactive”. For `CC=O`, the outcome was “inactive”. In the case of `Oc1cccc2c(O)cccc12`, the outcome is reported as “inactive”. For `NNC(=O)CCCCC(=O)NN`, the outcome was “inactive”. For `O=C(OC(=O)C(F)(F)C(F)(F)F)C(F)(F)C(F)(F)F`, the outcome was “inactive”. For `Cc1[nH]nc2c1N=C(c1ccccc1Cl)c1cc([N+](=O)[O-])ccc1N2`, the outcome was “inactive”. In the case of `CCC(=O)O`, the outcome is reported as “inactive”. With `Nc1cc(Cl)c(-c2cc(Cl)c(N)cc2Cl)cc1Cl` the outcome was “inactive”. For `FC(F)=C(F)C(F)(F)C(F)(F)C(F)(F)C(F)F`, the outcome was “inactive”. For `Cn1sccc1=O`, the outcome was “inactive”. For `CCCCC=O`, the outcome was “inactive”.
